Source: PubChem (National Center for Advancing Translational Sciences (NCATS))
HT1080-NT tox: kills 2HG-producing HT-1080-NT fibrosarcoma cells; HT-1080-NT fibrosarcoma viability, CellTiter-Glo ATP luminescence, 48 h; Potency, µM (highest dose often 46.1 µM), for inactives: top-dose activity, negative = less viability, most hits filed as cytotoxic; 1.6% of 360,000 active; AID 686970;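 further: NT is the 2HG producing partner of a matched IDH1 knockdown line; 0% = DMSO-treated cells and -100% = media-only wells without cells; nearly all actives have a fitted effect of over 55% in size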
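A 48-hour cytotoxicity screen used HT-1080-NT cells plated 2 hours before compound delivery. ATP-based CellTiter-Glo luminescence measured viability, normalized to DMSO and no-cell controls.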
HT1080 IDH1KD tx: kills HT-1080 cells with IDH1 knockdown | 2% of 360,000 active | AID 686971 | HT-1080 IDH1 knockdown viability, ATP luminescence, 48 h | Potency, µM (doses to about 46.1 µM), without a hit: at the top dose activity, negative = toxicity, hits mostly cytotoxic;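 further: 0% = DMSO wells and -100% = cell-free medium wells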
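HT-1080-IDH1KD cells (IDH1 knocked down), 750/well in RPMI with 5% FBS, treated with compound 48 h at 37 degrees C. Viability by CellTiter-Glo luminescence, normalised to DMSO and no-cell wells; concentration-response curves classed.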
KB-V1 cytotox: KB-V1 MDR subline cytotoxicity; KB-V1 MDR cells viability, CellTiter-Glo, 72 h; Potency, µM (top dose mostly 46.1 µM), most hits filed as cytotoxic; 3.4% of 400,000 active; further: nearly all actives have a fitted effect of over 60% in size
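KB-V1 MDR subline cells in DMEM (phenol-red free, 10% FBS) exposed to compounds in qHTS concentration series for 72 h at 37 degrees C. Viability read by CellTiter-Glo luminescence; concentration-effect curves fitted after normalization and correction.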
KB-3-1 cytotox: KB-3-1 parental cell cytotoxicity; Potency, µM (top dose mostly 46.1 µM), usual class: cytotoxic; AID 1347075; KB-3-1 viability, CellTiter-Glo ATP luminescence, 72 h; 1.4% of 400,000 active; further: nearly all actives have a fitted effect of over 60% in size
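Cytotoxicity in the drug-sensitive parental line KB-3-1 was scored as loss of CellTiter-Glo luminescence following 72 h incubation with compound. Values come from curve fitting of normalized concentration-response data.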
DT40 TDP1 CPT: DT40-hTDP1 cell growth loss with CPT. chicken DT40 Tdp1-/-;hTDP1 cells + 20 nM CPT, ATP luminescence, 48 h. Potency, µM (titrated, usually from 46.2 µM), for the others: top-dose activity change, negative = growth inhibition, hits mostly inhibitors. 12% of 420,000 active. AID 686979; further: nearly all actives have a fitted effect of over 55% in size
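Cell growth measured by CellTiter-Glo luminescence after a minimum 48 h, 37 C compound exposure with 20 nM CPT in Tdp1-knockout DT40 cells stably expressing hTDP1, seeded 400/well; qHTS titration format.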
TDP1 cell noCPT: qHTS for Inhibitors of human tyrosyl-DNA phosphodiesterase 1 (TDP1): qHTS in cells in absence of CPT | 15% of 420,000 active | Potency, µM (doses to about 46.2 µM), inactives show at the top dose activity change, negative = growth inhibition, usual class: inhibitors | AID 686978, 2013 | DT40 Tdp1-/- hTDP1 cells, no CPT, ATP luminescence, 48 h; further: nearly all actives have a fitted effect of over 55% in size
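Compound effects on proliferation are scored in DT40 Tdp1-/-;hTDP1 cells in the absence of CPT. ATP levels (CellTiter-Glo luminescence) are recorded after a ≥48 hr, 37 °C incubation.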
Starred values were filed as active, the others as inactive; ! = not confirmed by another sample; [ ] = dose if it differs, or a comment. This is a sample that favours compounds with a hit; in the whole collection about 19% have one here. The call rests on the fitted dose curve; in most records, active means well fitted curve in the direction sought with a large enough effect; inconclusive means small, poorly fitted or top-dose-only effect, or another doubt; inactive means no such curve, though single readings can be large; an effect the other way counts as inactive or inconclusive. Unless noted, on the % scale 0 is the no-effect control and ±100 the full control effect; potency means the concentration at half of the fitted maximal effect.

Results for CCOC(=O)c1cc2occc2n1CC(=O)N1CCCc2ccccc21 ?
HT1080-NT tox: -4%; HT1080 IDH1KD tx: -4%; KB-V1 cytotox: 16µM*; KB-3-1 cytotox: inactive; DT40 TDP1 CPT: inconclusive; TDP1 cell noCPT: inconclusive

What do the screens show for `COc1ccc(CCNC(=O)c2ccccc2NC(=O)C2=C(C)OCCS2)c(OC)c1`?
HT1080-NT tox: 0%; HT1080 IDH1KD tx: -10%; KB-V1 cytotox: inactive; KB-3-1 cytotox: inactive; DT40 TDP1 CPT: 21µM*; TDP1 cell noCPT: 10µM*

How did Cc1cccc(-n2ncc(C(=O)NC3CCCC3)c2C2CCN(C(=O)OC(C)(C)C)CC2)c1 do in these assays?
HT1080-NT tox: 0%; HT1080 IDH1KD tx: 16%; KB-V1 cytotox: inactive; KB-3-1 cytotox: inactive; DT40 TDP1 CPT: inconclusive; TDP1 cell noCPT: inconclusive

How did O=C(Cc1ccccc1)Nc1cccc(N2C(=O)C=CC2=O)c1 do in these assays?
HT1080-NT tox: -12%; HT1080 IDH1KD tx: inconclusive; KB-V1 cytotox: inactive; KB-3-1 cytotox: inactive; DT40 TDP1 CPT: 5.2µM*; TDP1 cell noCPT: 4.6µM*

How did C=CCNC(=S)N/N=C(\C)c1ccc(OC)cc1 do in these assays?
HT1080-NT tox: 5%; HT1080 IDH1KD tx: 2%; KB-V1 cytotox: inactive; KB-3-1 cytotox: inactive; DT40 TDP1 CPT: inconclusive; TDP1 cell noCPT: inconclusive

What do the screens show for `CCOC(=O)C1CCCN(C(=O)Cn2ncc3c4ccccc4n(C)c3c2=O)C1` (centres undefined)?
KB-V1 cytotox: inactive; KB-3-1 cytotox: inactive; DT40 TDP1 CPT: -2%; TDP1 cell noCPT: inconclusive

Results for CC(C)Cc1ccc(CN2C(C)C(=O)N(Cc3cn(Cc4ccco4)nn3)CCS2(=O)=O)cc1 (centres undefined) ?
HT1080-NT tox: -5%; HT1080 IDH1KD tx: -16%; KB-V1 cytotox: inactive; KB-3-1 cytotox: inactive; DT40 TDP1 CPT: inconclusive; TDP1 cell noCPT: inconclusive

Results for CC(Sc1nnc(-c2ccco2)n1-c1ccccc1)C(=O)NCC1CCCO1 (centres undefined) ?
HT1080-NT tox: 6%; HT1080 IDH1KD tx: 10%; KB-V1 cytotox: 21µM*; KB-3-1 cytotox: inactive; DT40 TDP1 CPT: -16%; TDP1 cell noCPT: 7%

Results for S=c1nc[nH]c2nc[nH]c12 ?
HT1080-NT tox: 2.3µM*; HT1080 IDH1KD tx: 1.8µM*; KB-V1 cytotox: 1.2µM*; KB-3-1 cytotox: 0.82µM*; DT40 TDP1 CPT: inconclusive; TDP1 cell noCPT: 19µM*!

What do the screens show for `Cc1ccccc1NC(=O)CSc1ccc(-c2cccs2)nn1`?
DT40 TDP1 CPT: inconclusive; TDP1 cell noCPT: 23µM*

What do the screens show for `Clc1ccc(CN2CCc3nc(Nc4ccc5c(c4)OCCO5)ncc3C2)cc1`?
KB-V1 cytotox: inactive; KB-3-1 cytotox: inactive; DT40 TDP1 CPT: 16µM*; TDP1 cell noCPT: 13µM*

What do the screens show for `Oc1cc(Nc2cccnc2)cc2cccnc12`?
KB-V1 cytotox: inactive; KB-3-1 cytotox: 21µM*

What do the screens show for `N#CCC(=O)NNC(=S)NC(=O)C(c1ccccc1)c1ccccc1`?
HT1080-NT tox: -1%; HT1080 IDH1KD tx: 0%; KB-V1 cytotox: inactive; KB-3-1 cytotox: inactive; DT40 TDP1 CPT: -2%; TDP1 cell noCPT: -11%

How did N=c1c(S(=O)(=O)c2ccc(Cl)cc2)cc2c(=O)n3ccccc3nc2n1C1CCCCC1 do in these assays?
HT1080-NT tox: 5%; HT1080 IDH1KD tx: 2%; KB-V1 cytotox: inactive; KB-3-1 cytotox: inactive; DT40 TDP1 CPT: inconclusive; TDP1 cell noCPT: inconclusive

Results for Cc1nc2ccccc2nc1SCC(=O)N1CCC(C)CC1 ?
HT1080-NT tox: -7%; HT1080 IDH1KD tx: inconclusive; KB-V1 cytotox: inconclusive; KB-3-1 cytotox: inactive; DT40 TDP1 CPT: inconclusive; TDP1 cell noCPT: inconclusive

What do the screens show for `COC(=O)c1c(N2C(=O)CC(Sc3ccccc3C(=O)O)C2=O)sc(C)c1C` (centres undefined)?
HT1080-NT tox: 16%; HT1080 IDH1KD tx: 29%; KB-V1 cytotox: inactive; KB-3-1 cytotox: inactive; DT40 TDP1 CPT: inconclusive; TDP1 cell noCPT: inconclusive

What do the screens show for `O=C(c1ccccc1)N1CCN2C(=O)c3ccccc3C12c1ccc(Cl)cc1` (centres undefined)?
HT1080-NT tox: -26%; HT1080 IDH1KD tx: -22%; KB-V1 cytotox: inconclusive; KB-3-1 cytotox: inconclusive; DT40 TDP1 CPT: 21µM*; TDP1 cell noCPT: 18µM*

How did Fc1ccc(CNc2nc(-c3ccc(Cl)cc3)cc(C(F)(F)F)n2)cc1 do in these assays?
KB-V1 cytotox: inactive; KB-3-1 cytotox: inconclusive; DT40 TDP1 CPT: 23µM*; TDP1 cell noCPT: 18µM*

How did Cc1cccc(C)c1NC(=O)CN(C)C(=O)c1cccc(S(=O)(=O)N2CCN(C)CC2)c1 do in these assays?
HT1080-NT tox: 14%; HT1080 IDH1KD tx: 10%; KB-V1 cytotox: inactive; KB-3-1 cytotox: inactive; DT40 TDP1 CPT: inconclusive; TDP1 cell noCPT: inconclusive

What do the screens show for `Cc1ccccc1NC(=O)c1ccc(F)c(S(=O)(=O)N(C)Cc2ccccc2)c1`?
DT40 TDP1 CPT: inconclusive; TDP1 cell noCPT: 21µM*

Results for C/C(=N\NC(=O)CCc1ccccc1)C1C(=O)c2ccccc2C1=O ?
HT1080-NT tox: inconclusive; HT1080 IDH1KD tx: inconclusive; KB-V1 cytotox: 9.2µM*; KB-3-1 cytotox: inconclusive; DT40 TDP1 CPT: 1.6µM*; TDP1 cell noCPT: 2.6µM*

Results for COc1cc(NC(=O)c2onc(C)c2Cl)cc(OC)c1OC ?
HT1080-NT tox: 13%; HT1080 IDH1KD tx: 10%; KB-V1 cytotox: inactive; KB-3-1 cytotox: inactive; DT40 TDP1 CPT: 0%; TDP1 cell noCPT: 3%
